# Data: PubChem BioAssay AID588850 (Sanford-Burnham Center for Chemical Genomics, 2011)
# About 3,100 (0.86%) of roughly 360,000 compounds were called active.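 Rule for the calls: active = at least 50% inhibition at 5 µM, scaled per plate between neutral and stimulator controls; inactive = the rest.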 Shown is part of a subset that was picked to be rich in actives.
# Experiment: NF-kB reporter blockers in CF airway cells – cell-based, GFP fluorescence, uHTS, primary screen (AID 588850);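 note: PAF is a Pseudomonas aeruginosa culture filtrate used as stimulus; plate controls were PAF-stimulated DMSO wells for no effect and unstimulated DMSO wells for full effect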
# Conditions: KKLEB NF-kB-GFP reporter, PAF-induced, GFP fluorescence overnight; at 5 µM; active compounds read high
row,Structure (SMILES),inhibition
1,COCc1c(C(=O)OCc2c(C)noc2C)oc2ccccc12,-11.5% (inactive)
2,COc1ccc(N2CCN(C(=O)COc3ccc4c(C)cc(=O)oc4c3)CC2)cc1,-21.4% (inactive)
3,COc1ccc(CNC(=O)C(c2ccc(O)cc2)N(Cc2ccco2)C(=O)c2snc(C(N)=O)c2N)cc1 (centres undefined),80.2% (active)
4,Cc1ccc(-c2csc(NC3OC(=O)c4ccccc43)n2)cc1 (centres undefined),81.3% (active)
5,CN1CCN(c2cc(=O)n(-c3ccc(Cl)cc3)c(=O)[nH]2)CC1,16.6% (inactive)
6,CCOC(=O)c1ccc(S(=O)(=O)N(CCO)Cc2cc3cc(OC)c(OC)cc3[nH]c2=O)cc1,-25.3% (inactive)
7,Cc1ccc(C(=O)N2CCN(S(=O)(=O)N3CCOCC3)CC2)cc1,15.9% (inactive)
8,C[C@H]1Cn2cnc(C(=O)N[C@H](C)c3ccccc3)c2C(=O)N1,-3.8% (inactive)
9,CC(=NNC(N)=O)C1CC2CCC1CC2 (centres undefined),0.5% (inactive)
10,CN(C(=O)CC1C(=O)NCCN1Cc1ccc2ccccc2c1)C1CCOCC1 (centres undefined),15.4% (inactive)
11,Cc1ccc([C@H]2C[C@H](O)[C@@H](n3cc(COC(=O)c4ccccc4)nn3)CN2CC2CCCCC2)cc1,58.5% (active)
12,Nc1c(-c2ccc(F)cc2)cnn1C1CCS(=O)(=O)C1 (centres undefined),-5.8% (inactive)
13,COc1ccccc1C(=O)Nc1nc2nc(-c3ccccc3)cc(=O)n2[nH]1,-8% (inactive)
14,Cc1cccc(-n2ncc(Cl)c(Cl)c2=O)c1,85.5% (active)
15,COc1ccc(C(C(=O)NCc2ccccc2)N(Cc2cccs2)C(=O)c2cnccn2)cc1 (centres undefined),-3.9% (inactive)
16,CCOC(=O)CN1C(=O)C(O)(CC(=O)c2ccccn2)c2ccccc21 (centres undefined),13% (inactive)
17,CCCN(CCC)C(=S)Nc1cc(C(=O)OC)ccc1C(=O)OC,10.8% (inactive)
18,Cc1cccc(NC(=O)CSc2nnc(CCCCCNC(=O)OC(C)(C)C)o2)c1C,-6.7% (inactive)
19,C=CC(=O)Nc1ccc(Nc2ccnc(Nc3ccc(N4CCN(C)CC4)cc3)n2)cc1,55.6% (active)
20,O=C(NCC(=O)N1CCN(c2ccccc2F)CC1)c1cccs1,-14.2% (inactive)
21,Cc1ccc(NS(=O)(=O)c2ccc3c(c2)oc(=O)n3C)c(C)c1,21.8% (inactive)
22,CC(=O)c1cccc(-c2ccc(CN3C(CC(C)C)C(=O)N(Cc4cn(CC5CCCCC5)nn4)CCS3(=O)=O)cc2)c1 (centres undefined),13.4% (inactive)
23,CCc1ccc(NC(=O)Nc2ccncc2)cc1,16.4% (inactive)
24,CN(C)S(=O)(=O)c1ccc(N2CCCC2)c(C(=O)Nc2ccc(Br)cc2F)c1,21.3% (inactive)

row,Structure (SMILES),inhibition
1,COc1cccc(/C=N/Nc2cc(C)nc(-c3ccccc3O)n2)c1O,89.8% (active)
2,Cc1cc2nc(-c3ccco3)c(Cc3cccc(F)c3)n2c(C)c1Br,62.5% (active)
3,COc1cc(/C=N/Nc2ccc(C)cc2)cc(Br)c1O,-27.2% (inactive)
4,OC[C@@H]1CN(Cc2ccc(-c3ccccc3)cc2)C[C@H](n2cnc3c(NC4CCCC4)ncnc32)O1,-0.3% (inactive)
5,Cc1cc(Br)ccc1NC(=O)CN(C)C(=O)CN1C(=O)NC2(CCCC2)C1=O,-8.9% (inactive)
6,CCN(CC)S(=O)(=O)c1ccc2c3c(cccc13)C(=O)S2,54.1% (active)
7,CC[C@H]1CN2CCc3cc(OC)c(OC)cc3[C@@H]2C[C@@H]1C[C@H]1NCCc2cc(OC)c(OC)cc21,82.5% (active)
8,COc1cccc(CC(=NO)c2cccc(OC)c2)c1,11.3% (inactive)
9,Cn1cnnc1SCC(=O)Nc1ccc(N2CCOCC2)cc1,-8.2% (inactive)
10,CC(Oc1ccc2c(-c3ccccc3)cc(=O)oc2c1)C(=O)NC(Cc1c[nH]c2ccccc12)C(=O)O (centres undefined),-11.2% (inactive)
11,CCOCCCNC(=O)c1ccc(CS(=O)(=O)c2cccc(C(F)(F)F)c2)o1,-2.1% (inactive)
12,CC1(C)Cc2c(sc3nc(SCC(=O)NCc4ccccc4)n(-c4ccccc4)c(=O)c23)CS1,4.3% (inactive)
13,Cc1cccc(NC(=O)CCN2CC(C)CC(C)C2)c1 (centres undefined),1.5% (inactive)
14,CCCc1nc2c(c(=O)c3ccccc3n2C)c(=O)n1C1CCCCCC1,55.9% (active)
15,COCCN(C(=O)CCC(=O)Nc1nccs1)C(C(=O)NCCC(C)C)c1ccc(F)cc1 (centres undefined),-16.8% (inactive)
16,CC(=O)N(Cc1cc(=O)[nH]c2ccccc12)c1ccc(C)cc1C,10.4% (inactive)
17,CC(=O)c1ccccc1NC(=O)COC(=O)C1COc2ccccc2O1 (centres undefined),-8.8% (inactive)
18,COc1cncc(-c2cnc3sc(NCCc4ccccn4)nn23)c1,74.1% (active)
19,Cc1c(-c2ccccc2)n[nH]c1C(=O)N=Nc1c(O)[nH]c2ccccc12,-0.9% (inactive)
20,Oc1ccc(Br)cc1/C=N/Nc1ccccn1,107% (active)
21,O=C(O)C1CCCN1C1=NS(=O)(=O)c2ccccc21 (centres undefined),9.4% (inactive)
22,Cc1ccc(C2CCN(C(=S)Nc3cccc(Cl)c3)C2)cc1 (centres undefined),7.5% (inactive)
23,Cc1cc(-c2n[nH]c(=S)n2/N=C/C(Br)=C/c2ccccc2)n[nH]1,87.5% (active)
24,O=C(CCl)N(Cc1cccc([N+](=O)[O-])c1)c1cccc(Cl)c1,90.5% (active)

row,Structure (SMILES),inhibition
1,COCOCCn1cc(CN2CCS(=O)(=O)N(Cc3ccc(-c4ccc(OC)cc4)cc3)C(CC(C)C)C2=O)nn1 (centres undefined),-5% (inactive)
2,Cc1ccc(C=O)c([B-](F)(F)F)c1,-9.8% (inactive)
3,CC(C)CCNC(=O)c1[nH]c(C(F)(F)F)nc1-c1ccccc1,-2.1% (inactive)
4,COc1ccc(NC(=O)COC(=O)C2COc3ccccc3O2)cc1 (centres undefined),4.2% (inactive)
5,CC1C(=O)N(Cc2cn(Cc3ccco3)nn2)CCS(=O)(=O)N1Cc1ccc(-c2cccc(CO)c2)cc1 (centres undefined),3.2% (inactive)
6,COc1cc(/C=C/C(=O)O)cc(S(=O)(=O)Nc2ccccc2C(=O)NCCc2ccccc2)c1OC,-10.9% (inactive)
7,CC[N+]1(CC)CC2=Cc3ccccc3CC2C1 (centres undefined),-4% (inactive)
8,O=C(N/N=C/c1cc(Br)c(O)c([N+](=O)[O-])c1)C(O)(c1ccccc1)c1ccccc1,-3.5% (inactive)
9,CCCCCn1c(=O)c(C(=O)OCC)c(Cl)c2ccccc21,9.9% (inactive)
10,CCc1nc2c(OCCc3cccc(OC)c3)cccn2c1N(C)C(=O)c1ccc(C)cc1,5.8% (inactive)
11,C1=C(N2CCOCC2)/C(=C/c2nc3ccccc3[nH]2)CC1,0.9% (inactive)
12,NS(=O)(=O)c1ccc(CCNC(=O)CCCn2c(SCC(=O)N3CCCC3)nc3ccsc3c2=O)cc1,-8.6% (inactive)
13,CCC(C(=O)NCc1cccnc1)n1nc(C)c2sc3ccccc3c2c1=O (centres undefined),9.9% (inactive)
14,CC1(C)O[C@@H]2CC3C4C[C@H](F)C5=CC(=O)C=CC5(C)C4C(O)CC3(C)[C@]2(C(=O)CO)O1 (some centres undefined),71.8% (active)
15,CCN(CC)C(=O)N1CCN(C(=O)c2ccc(C)cn2)CC1,7.5% (inactive)
16,CC(=O)c1c(OCC(=O)N(C)C2CCCCC2)ccc2c(C)cc(=O)oc12,-24.1% (inactive)
17,COc1ccc(NC(=O)C2C3CCC(O3)C2C(=O)O)cc1OC (centres undefined),-25.3% (inactive)
18,COC(=O)c1c(C)[nH]c(C(=O)/C=C/c2ccc(Cl)cc2)c1C,3.1% (inactive)
19,CCN(CC)S(=O)(=O)c1ccc(N2CCCC2)c(NC(=O)c2ccc([N+](=O)[O-])o2)c1,10.6% (inactive)
20,COC(=O)C1=C(C)NC(=O)/C1=C/c1ccc(CNS(=O)(=O)c2ccc(C)cc2)o1,-6.4% (inactive)
21,O=C(CCS(=O)(=O)Cc1ccccc1F)NCCCN1CCCCC1,5% (inactive)
22,CCCN1C(=O)C(Cc2nc3ccccc3c(=O)n2-c2ccccc2)c2cc(C)ccc21 (centres undefined),-39% (inactive)
23,O=C(CN1CCOCC1)N1CCCc2c1c(=O)oc1ccc(OCc3ccccc3)cc21,-14.3% (inactive)
24,CCCCC(=O)Nc1c2c(nn1-c1ccc([N+](=O)[O-])cc1)CS(=O)(=O)C2,5.8% (inactive)

row,Structure (SMILES),inhibition
1,CC(C[N+](C)(C)C)OC(N)=O (centres undefined),3.2% (inactive)
2,CC(=O)c1ccc(-c2cnc3c(NC=O)cc(-c4cccc(NS(C)(=O)=O)c4)cn23)cc1,74.7% (active)
3,Cn1c(=O)c2c(n(Cc3ccccc3)c1=O)NC(=O)C2CC(=O)N1CCc2ccccc2C1 (centres undefined),18% (inactive)
4,CCOC(=O)C1(C)CCCN(C(=O)c2ccc(N(C)C)cc2)C1 (centres undefined),-1.1% (inactive)
5,CC(=O)NC(c1ccccc1)c1nc(-c2ccccc2C)cs1 (centres undefined),-32.5% (inactive)
6,NC1=NOC(=O)C1C1CCCCC1 (centres undefined),25.2% (inactive)
7,COC(=O)c1cc(C(=O)N(Cc2ccccc2)c2ccccn2)cc([N+](=O)[O-])c1,5% (inactive)
8,COc1cccc(N(C(=O)c2snc(C(N)=O)c2N)C(C(=O)NCC2CCCO2)c2c[nH]c3ccccc23)c1 (centres undefined),-0.6% (inactive)
9,Cc1cccc(NC(=O)c2nc(S(=O)(=O)Cc3ccccc3)ncc2Cl)c1,89.1% (active)
10,COc1ccc2c(c1OC)C(=O)OC2Nc1nc(-c2ccccc2)cs1 (centres undefined),88.8% (active)
11,COc1cc(C2CC(=O)Oc3cc(OC)c(OC)c(OC)c32)cc(OC)c1OC (centres undefined),-6.8% (inactive)
12,Cc1nnc(SCCCCSc2nnc(C)c(=O)[nH]2)[nH]c1=O,6.2% (inactive)
13,COCCN(C(=O)CCC(=O)Nc1ccccn1)C(C(=O)NCCC(C)C)c1ccc(OC)cc1 (centres undefined),-7.9% (inactive)
14,O=C(CSc1nnc(-c2ccoc2)o1)N1CCOCC1,-7.3% (inactive)
15,COc1ccc(NC(=S)SC)cc1OC,59.7% (active)
16,O=C(Nc1ncc([N+](=O)[O-])s1)C1COc2ccccc2O1 (centres undefined),60.8% (active)
17,CCC(=O)N(Cc1cc2ccccc2[nH]c1=O)c1ccc(OC)cc1,-0.6% (inactive)
18,COc1ccccc1C(=O)Nc1ccc(Nc2ccccc2)cc1,6.4% (inactive)
19,O=S(=O)(Nc1ccc(O)c2ccccc12)c1ccc(OC(F)(F)F)cc1,96% (active)
20,CCCC(C(=O)NC1CCCC1)N(C(=O)Cn1nnc(-c2ccc(C)o2)n1)c1cccc(O)c1 (centres undefined),-12.5% (inactive)
21,CCN(Cc1ccccc1)C(=O)CSc1nc(C)cc2c1C(=O)OC2,5% (inactive)
22,O=C(O)CSc1nccc2ccccc12,-3.7% (inactive)
